The structures appear in SMILES notation. Among all 380,000 compounds or so, about 1,300 (0.34%) were called active. This is one part of a sample in which actives are shown more often than they occur. Values without a mark were called inactive.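 The calls were made as follows: active = drop in luminescence signal, shown as inhibition above about 50% in the replicate tests (limit read from the data, passing the limit was not always enough); inconclusive = probably only some replicates passing the limit; inactive = the rest.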

In the test the test system is Drosophila bursicon receptor LGR2 (rickets). Kind of test: LGR2 cAMP reporter signal reduction – cell-based, HEK293, CRE-luciferase reporter, bursicon stimulation, primary screen (AID 720647).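 Also: agonist challenge used bursicon conditioned medium at about half maximal strength.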 The conditions noted are these: bursicon-stimulated, 4 h, at 9.99 µM, stronger effect = higher value. (Reporter assays use an easily measured gene product as a stand-in for the process of interest.)
`C[C@]12CCC3C(CC[C@H]4C[C@@H](O)CC[C@]34C)C1C[C@@H](O)[C@H]2O` (stereo not given in full): the inhibition (commonly the drop in the measured response relative to a control, in per cent) is 21.8%. Then `C[C@]12CCC3C(CC[C@H]4C[C@@H](O)CC[C@]34C)C1CC[C@@H]2O` (stereo not given in full), with 4.33%; and `COC1C(O)C(C)OC(OC2CCC3(C=O)C(CCC4C3CCC3(C)C(C5=CC(=O)OC5)CCC43O)C2)C1O` (stereo not given), with 83.8% (active); and `O=S(=O)(c1ccccc1)N1CCC2CCNC2C1` (stereo not given), with 8.51%. Then `O=C(Cc1ccccn1)N1CCCCN2[C@H](C1)[C@H](c1ccc(-c3ccccc3F)cc1)[C@@H]2CO`, with 20.2%; and `CCOc1ccc(-c2cc(C)[n+](CCN(CC)CC)c(-c3ccc(OCC)cc3)c2)cc1`, with 60.4% (active). Then `COC(=O)[C@@H]1[C@@H](CO)[C@@H]2Cn3c(ccc(-c4cccc(C(=O)N(C)C)c4)c3=O)[C@H]1N2C(=O)NC(C)C`, with 31.6%; and `CS(=O)(=O)N1CCC2CCNC2C1` (stereo not given), with -1.04%; and `COC(=O)[C@H]1[C@H](CO)[C@H]2Cn3c(cccc3=O)[C@H]2N1CC1CC1`, with 26.9%. As to `Clc1ccc([C@@H]2CC3CCC2N3)cn1` (stereo not given in full), the inhibition was 7.28%.

`CCC(C)(O)C(=O)OC1C(=O)OC2CC3C(C)=CC(=O)C(O)C3(C)C3C4(O)OCC23C1C(C)C4O` (stereo not given): the inhibition was 101% (active).

With `COc1ccc(C#Cc2ccc([C@H]3[C@H](CO)N4CCCCN(C(=O)Cc5ccccc5)C[C@@H]34)cc2)cc1`, the inhibition is 10.8%. Consider `CCN(CC)C(=O)[C@@H]1C=C2c3cccc4[nH]c(Br)c(c34)C[C@H]2N(C)C1`, for which the inhibition is 9.95%. Then `CCC(C)NC1(c2ccccc2)CCCCC1` (stereo not given), with -0.048%. Then `C/C=C/c1ccc(C2[C@@H]3CN(Cc4cncnc4)C[C@H]2N3)cc1` (stereo not given in full), with -8.19%; and `COc1cccc(-c2nc3ccc(N4CCN(C)CC4)cc3[nH]2)c1`, with 88.7% (active). Consider `Cc1cc(N2CCNC[C@@H]2C)ccc1N1CC[C@H](O)C1`, for which the inhibition was -14.4%. Then `C[C@]12CC[C@H](O)C[C@H]1CC[C@@H]1C2CC[C@]2(C)[C@@H](C3=CC(=O)OC3)[C@@H](O)C[C@]12O` (stereo not given in full), with 75.1% (active). As to `COc1cccc(-c2ccc([C@H]3[C@H]4CN(C(=O)Cc5ccncc5)CCCCN4[C@H]3CO)cc2)c1`, the inhibition is -6.52%.

Regarding `COC(=O)[C@@H]1[C@@H](CO)[C@@H]2Cn3c(ccc(-c4ccc(F)cc4)c3=O)[C@H]1N2C(C)=O`, the inhibition was -7.85%. Turning to `COc1ccc2c(c1)[C@@]13CCCCC1[C@@H](C2)NCC3` (stereo not given in full), the inhibition is 15.4%. Regarding `O=C(Cc1ccncc1)N1CCCCN2[C@@H](CO)[C@H](c3ccc(C#CC4(O)CCCC4)cc3)[C@@H]2C1`, the inhibition was -0.939%.

As to `CN1CCN(c2cc(N3CCNCC3)ccc2[N+](=O)[O-])CC1`, the inhibition was 1.9%. As for `O=C(Cc1ccccc1)N1CCCCN2[C@H](CO)[C@H](c3ccc(C#Cc4ccccc4)cc3)[C@H]2C1`, the inhibition is 0.501%.

In the case of `O=C(Cc1ccccn1)N1CCCCN2[C@@H](CO)[C@@H](c3ccc(C#Cc4ccccc4)cc3)[C@@H]2C1`, the inhibition is -13.4%.

For the origin of these results see PubChem BioAssay AID720647 (Broad Institute, 2013).
